Measurements from PubChem BioAssay.
For some of these results: Results with a measured potency or affinity are listed apart. Activity calls are given as the source filed them.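 How the source made its calls, unless noted: active means fluorescence ratio normalized to control raised more than 50% in primary screen plus both repeat runs; inactive means the rest.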

Key:
[1] = test system: TRPC4 beta (transient receptor potential cation channel C4), mouse; test: TRPC4 cation channel opening, retest – cell-based, Fluo4 calcium, HEK293 TRPC4beta/mu-opioid, duplicates, 10 µM, confirmation (AID 2426); conditions: Fluo4 calcium fluorescence, at 10 µM; active compounds read high;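 on activation: percent rise of integrated ratio over buffer wells lacking compound which define 0%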
[2] = test system: transient receptor potential cation channel C4 beta (TRPC4), mouse; test: TRPC4 cation channel opening, second retest – cell-based, second round, Fluo4, HEK293 TRPC4beta/mu-opioid, 1 µM, confirmation (AID 2461;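 active means primary screen active and over 50% activation in each of two duplicate runs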); conditions: Fluo4 calcium fluorescence, at 1 µM; active compounds read high
[3] = test system: TRPC4 (transient receptor potential cation channel C4 beta), mouse; test: potentiation of DAMGO EC20 TRPC4 response – cell-based, second round, Fluo-4, HEK293 TRPC4beta/mu-opioid, 1 µM, confirmation (AID 2554;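 active means primary screen hit whose fluorescence ratio, in both repeats, exceeds the weak agonist control mean by 3 SD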); conditions: DAMGO EC20, Fluo-4 calcium flux, at 1 µM; active compounds read high
[4] = test system: TRPC4 beta (transient receptor potential cation channel C4), mouse; test: potentiation of DAMGO EC20 TRPC4 response – cell-based, Fluo-4, HEK293 TRPC4beta/mu-opioid, confirmation (AID 2555;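 active means primary screen hit whose calcium fluorescence ratio, in both repeats, exceeds the weak agonist control mean by 3 SD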); conditions: DAMGO EC20, Fluo-4 calcium flux, at 10 µM; active compounds read high
[5] = biological target: Short transient receptor potential channel 4 (Mus musculus) (UniProt Q9QUQ5); test: blockers of DAMGO-evoked TRPC4 calcium flux – cell-based, Fluo4, HEK293 TRPC4beta/mu-opioid, confirmation (AID 2636;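 active means calcium signal cut by more than 3 SD below the full-agonist control yet still positive, in both repeats and the earlier primary screen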); conditions: at 10 µM; active compounds read high
[6] = biological target: Short transient receptor potential channel 4 (Mus musculus) (UniProt Q9QUQ5); test: blockers of DAMGO-evoked TRPC4 calcium flux – cell-based, second round, Fluo4, HEK293 TRPC4beta/mu-opioid, 1 µM, confirmation (AID 2637;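 active means calcium signal ratio cut to more than 3 SD under the fully stimulated control mean yet still positive, in both repeats and the primary screen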;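 on inhibition: percent of integrated ratio relative to wells lacking test compound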); conditions: at 1 µM; active compounds read high
[7] = biological target: Short transient receptor potential channel 4 (Mus musculus) (UniProt Q9QUQ5); test: calcium entry via TRPC4 opening agents – cell-based, HEK293 TRPC4/mu-opioid, Fluo-4 calcium, dose response (AID 434937;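 active means primary screen activator hit with a dose response curve and TRPC4 channel activation at any tested dose; inactive means no activation, no dose response, or not a primary hit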)
[8] = biological target: Short transient receptor potential channel 4 (Mus musculus) (UniProt Q9QUQ5); test: potentiation of DAMGO-evoked TRPC4 calcium signal – cell-based, HEK293 TRPC4/mu-opioid, Fluo-4 calcium, EC20 DAMGO, dose response (AID 434941;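 active means earlier screen potentiator hit that boosts the TRPC4 ion channel at some dose, with a dose response; inactive means no potentiation, no dose response, or not a prior hit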;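 further: calcium entry triggered by an EC20 dose of DAMGO at the co-expressed mu-opioid receptor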)
[9] = biological target: Short transient receptor potential channel 6 (Mus musculus) (UniProt Q61143); test: TRPC6 blockade by TRPC4 inhibitor hits – cell-based, HEK293, membrane potential dye, duplicate, selectivity assay for TRPC4 inhibitor project, confirmation (AID 434948;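 active means active in primary screen and both duplicates, each dropping signal beyond three positive-control SD with fluorescence still positive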); conditions: HEK293 TRPC6, membrane potential dye fluorescence, at 10 µM, stimulated with maximal-effect acetylcholine; active compounds read high
[10] = biological target: Short transient receptor potential channel 6 (Mus musculus) (UniProt Q61143); test: TRPC6 opening by TRPC4 activator hits – cell-based, HEK293, membrane potential dye, duplicate, selectivity assay for TRPC4 activator project, confirmation (AID 434950;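 active means membrane potential signal rise above negative control mean plus 3 SD in both duplicates, also active in the earlier TRPC4 screen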); conditions: HEK293 TRPC6, membrane potential fluorescence, at 10 µM; activation: active compounds read high; outcome: activation
[11] = biological target: Short transient receptor potential channel 6 (Mus musculus) (UniProt Q61143); test: positive modulators of mouse TRPC6 channel – HEK293 cells, membrane potential dye, duplicate, selectivity assay for TRPC4 potentiator project, confirmation (AID 434952;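 active means compound raising the membrane signal above positive-control mean plus 3 SD in both repeats, and a primary screen hit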); conditions: HEK293 TRPC6, membrane potential dye fluorescence, at 10 µM, maximal acetylcholine added after compound; active compounds read high
[12] = biological target: Short transient receptor potential channel 4 (Mus musculus) (UniProt Q9QUQ5); test: calcium flux activators in TRPC4/5HT1a cells, counter-screen for TRPC4 activator project, cell-based, second counter screen, HEK293 TRPC4/5HT1a, Fluo-4 (AID 434977;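 active means calcium signal rise above buffer-control mean plus 5 SD in both duplicates, and also a hit in the primary screen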;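 on activation: plate controls were assay buffer for no effect and maximal serotonin response for full effect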); conditions: Fluo-4 calcium flux, at 10 µM; active compounds read high
[13] = serotonin-gated TRPC4 signal block – cell-based, second counter screen, HEK293 TRPC4/5HT1a, Fluo-4, counter-screen for TRPC4 inhibitor project, confirmation (AID 434978;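 active means primary screen active whose calcium signal fell more than 3 SD beyond the full-serotonin control mean in both duplicate plates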;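 on outcome: serotonin given first at submaximal then at maximal dose after compound preincubation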); conditions: Fluo-4 calcium flux, at 10 µM, serotonin added to trigger calcium flux; active compounds read high
[14] = test system: TRPC4 (mouse), co-expressed with 5HT1a in HEK293; test: enhancement of serotonin-evoked TRPC4 response – cell-based, second counter screen, HEK293 TRPC4/5HT1a, Fluo-4, counter-screen for TRPC4 potentiator project, confirmation (AID 434979;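 active means signal rise over 3 SD above mean of control wells given weak agonist, in both repeats and first screen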); conditions: Fluo-4 calcium flux, at 10 µM, serotonin added at its EC20 dose; active compounds read high
[15] = nonspecific calcium rise without TRPC4 – cell-based, HEK293 mu-opioid receptor line, counter-screen for TRPC4 activator project, confirmation (AID 449723;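 active means hit in primary screen, with calcium signal over 5 SD above buffer well mean in both duplicates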;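 further: counter screen cells carry the mu-opioid receptor alone and lack TRPC4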); conditions: HEK293 mu-opioid cells, Fluo-4 calcium fluorescence, at 10 µM; active compounds read high
[16] = nonspecific potentiation of DAMGO calcium response – cell-based, HEK293 mu-opioid receptor line, counter-screen for TRPC4 allosteric potentiator project, confirmation (AID 449724;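 active means calcium signal rise more than 3 SD above the low-dose agonist control mean, in both duplicate plates and the primary screen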); conditions: HEK293 mu-opioid receptor cells, Fluo-4 calcium flux, at 10 µM, compound added before EC20 DAMGO stimulus; active compounds read high

Short transient receptor potential channel 4 (Mus musculus), sequence (Q9QUQ5 whole entry, looked up): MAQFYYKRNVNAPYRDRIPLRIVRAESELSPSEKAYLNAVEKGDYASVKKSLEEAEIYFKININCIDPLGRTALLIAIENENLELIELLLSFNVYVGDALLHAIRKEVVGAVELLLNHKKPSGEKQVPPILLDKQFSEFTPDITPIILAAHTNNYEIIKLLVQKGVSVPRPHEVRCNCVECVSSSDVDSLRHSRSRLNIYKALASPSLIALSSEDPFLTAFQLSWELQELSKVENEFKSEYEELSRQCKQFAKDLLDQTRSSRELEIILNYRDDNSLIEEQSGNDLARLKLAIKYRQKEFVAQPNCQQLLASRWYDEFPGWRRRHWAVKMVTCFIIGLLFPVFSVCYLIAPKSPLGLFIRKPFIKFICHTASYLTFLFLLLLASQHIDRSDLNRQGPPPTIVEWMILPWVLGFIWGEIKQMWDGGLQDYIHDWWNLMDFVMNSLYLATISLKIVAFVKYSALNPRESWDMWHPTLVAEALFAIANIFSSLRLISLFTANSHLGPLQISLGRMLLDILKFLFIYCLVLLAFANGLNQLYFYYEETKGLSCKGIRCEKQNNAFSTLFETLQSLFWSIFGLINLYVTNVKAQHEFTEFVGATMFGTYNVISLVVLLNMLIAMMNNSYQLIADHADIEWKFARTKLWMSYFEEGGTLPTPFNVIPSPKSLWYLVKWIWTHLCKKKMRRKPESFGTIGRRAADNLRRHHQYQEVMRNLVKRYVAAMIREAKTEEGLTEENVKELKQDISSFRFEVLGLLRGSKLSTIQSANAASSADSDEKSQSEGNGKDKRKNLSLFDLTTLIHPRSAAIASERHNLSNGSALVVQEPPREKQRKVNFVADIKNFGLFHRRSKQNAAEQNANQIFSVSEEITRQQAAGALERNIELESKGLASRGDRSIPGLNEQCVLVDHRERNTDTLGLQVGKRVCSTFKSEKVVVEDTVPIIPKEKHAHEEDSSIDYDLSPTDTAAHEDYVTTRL
Short transient receptor potential channel 6 (Mus musculus), sequence (Q61143 whole entry, looked up): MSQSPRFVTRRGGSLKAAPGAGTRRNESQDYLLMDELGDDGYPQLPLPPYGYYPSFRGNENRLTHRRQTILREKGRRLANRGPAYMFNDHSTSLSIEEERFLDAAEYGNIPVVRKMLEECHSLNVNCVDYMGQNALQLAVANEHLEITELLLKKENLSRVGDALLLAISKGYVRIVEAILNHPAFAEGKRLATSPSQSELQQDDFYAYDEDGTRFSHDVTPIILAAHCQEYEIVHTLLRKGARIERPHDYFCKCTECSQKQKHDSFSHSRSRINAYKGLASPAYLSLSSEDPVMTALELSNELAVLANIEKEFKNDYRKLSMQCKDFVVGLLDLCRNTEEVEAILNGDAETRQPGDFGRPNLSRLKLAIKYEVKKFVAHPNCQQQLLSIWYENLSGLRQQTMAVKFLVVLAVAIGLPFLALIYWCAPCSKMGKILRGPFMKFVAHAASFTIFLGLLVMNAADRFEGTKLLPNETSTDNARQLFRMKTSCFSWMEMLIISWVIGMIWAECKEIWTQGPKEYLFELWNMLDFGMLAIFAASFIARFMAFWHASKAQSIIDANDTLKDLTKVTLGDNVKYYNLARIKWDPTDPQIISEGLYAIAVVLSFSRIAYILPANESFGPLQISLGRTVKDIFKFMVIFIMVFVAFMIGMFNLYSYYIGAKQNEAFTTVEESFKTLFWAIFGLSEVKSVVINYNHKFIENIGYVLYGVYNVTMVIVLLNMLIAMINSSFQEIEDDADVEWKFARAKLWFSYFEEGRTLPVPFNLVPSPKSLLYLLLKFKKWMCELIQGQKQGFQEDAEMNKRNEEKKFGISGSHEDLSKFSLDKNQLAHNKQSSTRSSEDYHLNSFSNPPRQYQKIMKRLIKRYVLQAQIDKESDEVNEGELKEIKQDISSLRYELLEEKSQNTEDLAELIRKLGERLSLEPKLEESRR

O=[N+]([O-])c1ccc(O)c(C2=NNC(c3ccccc3F)C2)c1 (stereo unspecified)
inactive: outcome [2] | outcome [3] | outcome [4] | outcome [6] | outcome [7] | outcome [8] | outcome [10] | outcome [11] | outcome [13] | outcome [14] | outcome [16]
active: activation [1] 87% | inhibition [5] 55% | inhibition [9] 50% | activation [12] 8.52% | activation [15] 20.8%

CN(C)CCCNc1c2ccccc2nc2ccccc12
active: inhibition [5] 94% | inhibition [6] 62% | inhibition [13] 22.7%
inactive: outcome [1] | outcome [2] | outcome [3] | outcome [4] | outcome [7] | outcome [8] | outcome [9] | outcome [10] | outcome [11] | outcome [12] | outcome [14] | outcome [15] | outcome [16]

Cc1cc(N2CCCCCC2)nc2ccccc12
inactive: outcome [1] | outcome [2] | outcome [3] | outcome [4] | outcome [7] | outcome [8] | outcome [9] | outcome [10] | outcome [11] | outcome [12] | outcome [14] | outcome [15] | outcome [16]
active: inhibition [5] 87% | inhibition [6] 55% | inhibition [13] 15.6%

COc1ccc(-c2csc(NC(=O)Cc3cccc4ccccc34)c2C(=O)O)cc1
active: inhibition [5] 90% | inhibition [13] 40.2%
inactive: outcome [1] | outcome [2] | outcome [3] | outcome [4] | outcome [6] | outcome [7] | outcome [8] | outcome [9] | outcome [10] | outcome [11] | outcome [12] | outcome [14] | outcome [15] | outcome [16]

CCc1cc(C(c2cccc(OC)c2)N2CCOCC2)c(NC(=O)c2ccccc2)s1 (stereo unspecified)
inactive: outcome [1] | outcome [2] | outcome [3] | outcome [4] | outcome [6] | outcome [7] | outcome [8] | outcome [9] | outcome [10] | outcome [11] | outcome [12] | outcome [14] | outcome [15] | outcome [16]
active: inhibition [5] 62% | inhibition [13] 28%

Cc1cc(N2CCCCC2)nc2ccccc12
active: inhibition [5] 83% | inhibition [6] 40% | inhibition [13] 28.5%
inactive: outcome [1] | outcome [2] | outcome [3] | outcome [4] | outcome [7] | outcome [8] | outcome [9] | outcome [10] | outcome [11] | outcome [12] | outcome [14] | outcome [15] | outcome [16]

Cc1ccc2cc(CN(CCN3CCOCC3)C(=O)NCc3ccccc3)c(=O)[nH]c2c1C
inactive: outcome [1] | outcome [2] | outcome [3] | outcome [4] | outcome [7] | outcome [8] | outcome [9] | outcome [10] | outcome [11] | outcome [12] | outcome [14] | outcome [15] | outcome [16]
active: inhibition [5] 80% | inhibition [6] 42% | inhibition [13] 34%

Cc1ccccc1C(=O)NC1CC2CCC(C1)N2Cc1ccccc1 (stereo unspecified)
active: inhibition [5] 68% | inhibition [6] 47% | inhibition [13] 43.3%
inactive: outcome [1] | outcome [2] | outcome [3] | outcome [4] | outcome [7] | outcome [8] | outcome [9] | outcome [10] | outcome [11] | outcome [12] | outcome [14] | outcome [15] | outcome [16]

COc1ccc(Nc2cc(C)nc3ccccc23)cc1
active: inhibition [5] 86% | inhibition [9] 39% | inhibition [13] 28.9%
inactive: outcome [1] | outcome [2] | outcome [3] | outcome [4] | outcome [6] | outcome [7] | outcome [8] | outcome [10] | outcome [11] | outcome [12] | outcome [14] | outcome [15] | outcome [16]

OCC1(CCc2ccccc2)CCN(Cc2cc(Cl)ccc2O)CC1
active: inhibition [5] 79%
inactive: outcome [1] | outcome [2] | outcome [3] | outcome [4] | outcome [6] | outcome [7] | outcome [8] | outcome [9] | outcome [10] | outcome [11] | outcome [12] | outcome [13] | outcome [14] | outcome [15] | outcome [16]

Cc1ccc(N(C(=O)c2snc(C(N)=O)c2N)C(C(=O)NCC2CCCO2)c2ccc(C)o2)c(C)c1 (stereo unspecified)
active: inhibition [5] 75% | inhibition [13] 34%
inactive: outcome [1] | outcome [2] | outcome [3] | outcome [4] | outcome [6] | outcome [7] | outcome [8] | outcome [9] | outcome [10] | outcome [11] | outcome [12] | outcome [14] | outcome [15] | outcome [16]

NC(=O)c1nsc(C(=O)N(Cc2ccccc2F)C(C(=O)NCC2CCCO2)c2ccc(F)cc2)c1N (stereo unspecified)
active: inhibition [5] 93% | inhibition [6] 50% | inhibition [13] 26.4%
inactive: outcome [1] | outcome [2] | outcome [3] | outcome [4] | outcome [7] | outcome [8] | outcome [9] | outcome [10] | outcome [11] | outcome [12] | outcome [14] | outcome [15] | outcome [16]

O=C(Cc1ccccc1[N+](=O)[O-])OCc1cccc([N+](=O)[O-])c1
inactive: outcome [1] | outcome [2] | outcome [3] | outcome [4] | outcome [7] | outcome [8] | outcome [9] | outcome [10] | outcome [11] | outcome [12] | outcome [14] | outcome [15] | outcome [16]
active: inhibition [5] 92% | inhibition [6] 62% | inhibition [13] 35%

CN1CCCCc2c1nc1ccccc1c2N (tested in a mixture with another compound)
inactive: outcome [1] | outcome [2] | outcome [3] | outcome [4] | outcome [7] | outcome [8] | outcome [10] | outcome [11] | outcome [12] | outcome [14] | outcome [15] | outcome [16]
active: inhibition [5] 95% | inhibition [6] 83% | inhibition [9] 27% | inhibition [13] 12.4%

Cc1ccc(C)c(S(=O)(=O)/N=C2\C=C(NS(=O)(=O)c3ccccc3)C(=O)c3ccccc32)c1
inactive: outcome [1] | outcome [2] | outcome [3] | outcome [4] | outcome [6] | outcome [7] | outcome [8] | outcome [10] | outcome [11] | outcome [12] | outcome [13] | outcome [14] | outcome [15] | outcome [16]
active: inhibition [5] 92% | inhibition [9] 33%

CC1CCN(CCCOc2ccc(OCc3ccccc3)cc2)CC1
inactive: outcome [1] | outcome [2] | outcome [3] | outcome [4] | outcome [6] | outcome [7] | outcome [8] | outcome [9] | outcome [10] | outcome [11] | outcome [12] | outcome [14] | outcome [15] | outcome [16]
active: inhibition [5] 96% | inhibition [13] 22.7%
